Screening data: PubChem, several laboratories
The list is not random: actives were taken first. Their share in the collection is about 5%.
SENP8 block-1: human SENP8 protease inhibitors, primary screen, biochemical, fluorescence, Nedd8 protein substrate, uHTS. Sentrin-specific protease 8 (Homo sapiens), Q96LD8. recombinant SENP8. inhibition, % at 20 µM. 0.64% of 360,000 active. AID 602440, 2012; in the data active means inhibition mostly above about 40%, no sharp cut-off; inactive means mostly below about 27%
SENP8 block-2: SENP8 protease inhibitors, primary screen, biochemical, luminescence | inhibition, % at 10 µM | AID 2540, 2010 | purified SENP8, Z-RLRGG-aminoluciferin cleavage | 1.2% of 330,000 active; in the data active means inhibition above about 50%
EBI2 block: EBI2 receptor antagonists, beta-arrestin recruitment, primary screen, cell-based, luminescence, 7a,25-OHC stimulation, uHTS. inhibition, % at 5 µM. G-protein coupled receptor 183 (Homo sapiens), P32249. 7a,25-OHC stimulated. AID 651636, 2012. 0.81% of 360,000 active; in the data active means inhibition above about 38%;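 further: enzyme fragment complementation signal reports receptor beta-arrestin coupling in cells; 0% = agonist plus DMSO wells and 100% = wells without agonist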
AHR activator: AHR activators, primary screen, cell-based, luminescence, luciferase reporter, human | Aryl hydrocarbon receptor (Homo sapiens), P35869 | AHR-responsive luciferase reporter cells | activation, % at 5 µM | 2.5% of 320,000 active | AID 2796, 2010; in the data active means activation above about 47%;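 further: 0% = vehicle wells and 100% = reference agonist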
SENP6 block: SENP6 protease inhibitors, primary screen, biochemical, luminescence, uHTS; Sentrin-specific protease 6 (Homo sapiens), Q9GZR1; Recombinant SENP6 catalytic domain, aminoluciferin luminescence; inhibition, % at 10 µM; 1.8% of 330,000 active;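 active means inhibition above about 50% at the single tested dose, limit read from the data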;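 further: plate controls were DMSO wells with enzyme for no effect and DMSO wells lacking enzyme for full effect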
Target sequence (Q9GZR1 628-1112 limits assumed): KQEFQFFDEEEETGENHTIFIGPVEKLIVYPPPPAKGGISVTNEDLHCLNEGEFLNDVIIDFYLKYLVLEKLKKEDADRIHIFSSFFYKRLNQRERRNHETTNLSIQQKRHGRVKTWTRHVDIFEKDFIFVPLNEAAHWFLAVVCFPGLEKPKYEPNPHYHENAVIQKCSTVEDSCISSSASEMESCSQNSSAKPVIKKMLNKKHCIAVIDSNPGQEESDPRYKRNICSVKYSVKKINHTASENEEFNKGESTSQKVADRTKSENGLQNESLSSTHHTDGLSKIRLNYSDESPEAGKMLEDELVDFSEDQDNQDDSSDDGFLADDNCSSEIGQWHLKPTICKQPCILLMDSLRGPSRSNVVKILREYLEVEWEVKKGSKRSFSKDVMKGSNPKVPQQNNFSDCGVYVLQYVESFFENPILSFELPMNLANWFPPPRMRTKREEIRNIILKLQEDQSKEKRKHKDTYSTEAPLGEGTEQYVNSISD
SENP7 inh: SENP7 protease inhibitors, primary screen, biochemical, luminescence, uHTS; Sentrin-specific protease 7 (Homo sapiens), Q9BQF6; recombinant SENP7, Z-RLRGG-aminoluciferin luminescence, 40 min; inhibition, % at 5 µM; 1.5% of 330,000 active;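 active means inhibition above about 50% at the single test dose, limit read from the data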;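 further: plate controls were DMSO with enzyme for no effect and no enzyme buffer wells for full effect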
AHR act cf: AHR activators, confirmation, cell-based, luminescence, luciferase reporter, human; activation, % at 9 µM; shares compounds with AHR activator; human cells, AHR-responsive luciferase reporter; 87% of 2,300 active; in the data active means activation above about 49%;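 further: HepG2 hepatoma cells carrying a DRE-driven firefly luciferase reporter; 0% = vehicle wells and 100% = reference agonist wells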
PXR act counter: human PXR activators, counter-screen for AHR activator project, cell-based, luciferase luminescence; shares compounds with AHR activator; cell-based PXR reporter; activation, % at 11.6 µM; 88% of 2,300 active; AID 434939, 2010; in the data active means activation above about 11%;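 further: human hepatoma DPX-2 cells expressing full-length human PXR; 0% = DMSO and 100% = reference agonist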
Active calls of the source: *; i = inactive; nt = no result shown.

SMILES | SENP8 block-1 | SENP8 block-2 | EBI2 block | AHR activator | SENP6 block | SENP7 inh | AHR act cf | PXR act counter
COc1cnc(-c2ccccc2)nc1Oc1cccc(C)c1C | 10 | 0 | 11 | 2 | -6 | 1 | nt | nt
Cc1[nH]c2ccccc2c1/C=N/NC(=O)Cc1cccs1 | 12 | -3 | -4 | 100* | -5 | 5 | 72* | 38*
O=C1Nc2ccccc2S/C1=C/c1cccs1 | -2 | -24 | -6 | 7 | -14 | -9 | nt | nt
O=C(N=C1c2ccccc2CN1c1ccc(F)c(Cl)c1)c1cccnc1Cl | nt | 62* | nt | 123* | 66* | 61* | 113* | 158*
c1ccc2c(c1)ccc1ncccc12 | 8 | 1 | -15 | -1 | -11 | 6 | nt | nt
COC(=O)Cc1cc(=O)oc2cc(O)ccc12 | -425 | 2 | -12 | 2 | 8 | -3 | nt | nt
CC(=O)Nc1cc(-c2nn3c(C)nnc3s2)ccc1C | 2 | -2 | -2 | 99* | -3 | 8 | 89* | 11*
Cn1cc(SCC(=O)Nc2ccc3c(c2)OCO3)c2ccccc21 | 4 | -7 | 0 | 35 | -20 | -5 | nt | nt
S=C(N/N=C/c1ccccc1Cl)Nc1cccc(Cl)c1Cl | 7 | -9 | 36 | 118* | -16 | -9 | 103* | 30*
COc1ccccc1C1CC(c2cccs2)=Nc2ccccc2S1 (stereo unspecified) | 7 | -4 | 0 | 102* | -2 | 4 | 93* | 55*
OCCC1CN(Cc2ccc3nsnc3c2)CCN1CCc1ccccc1 (stereo unspecified) | 11 | -3 | -2 | 2 | 1 | -2 | nt | nt
CC(C)CNC(=S)N(CCCO)Cc1cc2cc3c(cc2[nH]c1=O)OCO3 | -342 | 0 | -15 | 92* | 5 | 11 | 100* | 19*
CC/C(O)=C1\C(=O)CC(c2ccccc2)CC1=NC(C)C (stereo unspecified) | 22 | -9 | 3 | 123* | -43 | -8 | 3 | 128*
COc1ccc(-c2noc(-c3cccc(Cl)c3)n2)cc1OC | -4 | 3 | 11 | 2 | 7 | 34 | nt | nt
CSc1nn2cc(CCN3CCOCC3)c(-c3ccc(F)cc3)nc2c1C#N | -441 | 11 | 2 | 1 | -2 | -9 | nt | nt
O=C(/C=C1\OCc2ccccc21)c1ccccc1 | 19 | nt | -30 | nt | nt | nt | nt | nt
Clc1nc(NCCc2ccccc2)c2cn[nH]c2n1 | -21 | nt | -1 | nt | nt | nt | nt | nt
COc1ccccc1Nc1nc(NCCO)nc(N)c1[N+](=O)[O-] | 23 | 1 | 4 | 97* | 3 | 0 | 128* | nt
COC(=O)C1=CN(c2ccc(C(C)(C)C)cc2)C(N)=C(C#N)C1c1cccc2ccccc12 (stereo unspecified) | -112 | nt | 25 | nt | nt | nt | nt | nt
Cc1cc(N2CCCCC2)nc(-c2ccc(Br)cc2)n1 | -97 | -9 | 19 | 80* | -28 | -4 | 109* | 3
COc1ccc(Nc2nc3ccccc3n3nnnc23)cc1 | 5 | 10 | 7 | 99* | -9 | 5 | 103* | 29*
O=C(Nc1ccc(F)c(F)c1)c1oc2ccccc2c1NC(=O)C1CCCO1 (stereo unspecified) | -43 | 14 | -12 | 81* | 7 | -7 | 135* | 24*
Cc1ccc(C)c(NC(=O)c2nc(Cl)ccc2Cl)c1 | 2 | 5 | -2 | 81* | 7 | -7 | 106* | 112*
CCOc1ccc(NC(=S)N2CCN(CCN3C(=O)c4cccc5cccc(c45)C3=O)CC2)cc1 | -2 | -4 | 44 | 89* | -17 | -4 | 108* | 55*
C[C@H](CO)N1C[C@H](C)[C@@H](CN(C)S(=O)(=O)c2cccc(F)c2)Oc2ncc(Br)cc2C1=O | 14 | nt | -1 | nt | nt | nt | nt | nt
SMILES | SENP8 block-1 | SENP8 block-2 | EBI2 block | AHR activator | SENP6 block | SENP7 inh | AHR act cf | PXR act counter
O=C(CSc1cccc[n+]1[O-])Nc1cc2c(cc1Cl)C(=O)c1ccccc1C2=O | 22 | nt | -8 | 121* | nt | nt | 135* | 54*
Nc1c(C(=O)Nc2ccc(Cl)cc2)oc2ccccc12 | -435 | 29 | 10 | 107* | 28 | -9 | 132* | 60*
N#Cc1ccccc1NC(=O)COC(=O)c1ccc2c(c1)OCO2 | 3 | -1 | 0 | 9 | -15 | 1 | nt | nt
COc1ccc(N2CC(C(=O)Nc3cc(C)on3)CC2=O)cc1 (stereo unspecified) | 5 | 6 | 4 | 0 | -19 | -2 | nt | nt
Cc1[nH]c2ccccc2c1/C=C/C(=O)c1ccccc1 | -198 | 0 | -18 | 129* | -21 | -2 | 123* | 73*
CON(C)S(=O)(=O)c1cccc(C(=O)Nc2cccc(S(=O)(=O)NC3=NCCCCC3)c2)c1 | 8 | nt | -3 | nt | nt | nt | nt | nt
Cc1ccc(N=Nc2c(O)[nH]c3ccc(F)cc23)cc1 | 16 | -4 | 9 | 114* | -1 | 6 | 129* | 22*
O=C(CCn1c(=O)oc2ccccc21)NCCN1CCc2ccccc2C1 | 11 | 0 | -1 | 5 | -8 | 12 | nt | nt
CN1C(=O)/C(=C/c2ccccc2OCc2ccccc2F)NC1=S | 19 | -3 | -1 | 93* | -4 | -5 | 79* | 85*
CCn1c2ccccc2c2nc3cc(OC)c(OC)cc3nc21 | -269 | 20 | 22 | 115* | 35 | 1 | 96* | 63*
O=C(Nc1nccs1)c1ccc(-c2ccc(Cl)cc2)o1 | -274 | 0 | 13 | 84* | 31 | 13 | 37 | 26*
Cc1c(C(=O)N2CCOCC2)c(S(=O)(=O)Nc2ccccc2)c(C)n1C | 1 | 0 | -13 | -3 | 7 | 1 | nt | nt
CCCCC(=O)Nc1nc(C)c(-c2csc(Nc3cc(OC)ccc3OC)n2)s1 | -168 | -5 | -3 | 85* | -1 | 8 | 82* | 58*
O=C(Cc1ccsc1)OCC(=O)c1ccccc1 | 5 | 4 | -1 | 2 | 33 | 28 | nt | nt
CC(=O)c1cccc(NC(=S)N2CCc3ccccc32)c1 | -15 | 4 | 10 | 86* | 24 | 9 | 107* | 60*
S=c1nc2ccccc2c2nc(-c3ccccc3Br)[nH]n12 | 24 | -3 | -15 | 123* | -10 | -6 | 130* | 38*
O=C(Nc1ccc(F)cc1)c1ccccc1F | 12 | 1 | 6 | 29 | 20 | 2 | nt | nt
CCc1ccc(-c2cc(C)no2)cc1S(=O)(=O)N1CCOc2ccccc21 | 21 | 8 | 18 | 4 | 19 | 4 | nt | nt
